Only some compounds are listed: those with a hit (about 9.3% of all), similar ones and a draw of the others.
ELG1 repair inh = qHTS screen for small molecules that inhibit ELG1-dependent DNA repair in human embryonic kidney (HEK293T) cells expressing luciferase-tagged ELG1 | 330,000 tested, 2.3% active | HEK293T ELG1-luciferase reporter, luminescence, 16 h; DNA damage induced by 5-fluorouridine | Potency, µM (titrated, usually from 46.1 µM), for inactives: top-dose activity change, negative = inhibition, usual class: inhibitors; further: on the % scale 0 is the no-effect control and ±100 the full control effect; nearly all actives have a fitted effect of over 55% in size
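Luminescence from the luciferase reporter, measured 30 min after ONE-Glo reagent at room temperature, was the read-out. Beforehand, 2,000 cells per well were exposed for 16 hr at 37 °C to 5-fluorouridine together with compound or vehicle.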
FLuc counter = qHTS profiling assay for firefly luciferase inhibitor/activator using purifed enzyme and Km concentrations of substrates (counterscreen for miR-21 project); Luciferin 4-monooxygenase (Photinus pyralis), P08659; purified FLuc, Km substrates, luminescence inhibition; Potency, µM (titrated, usually from 57.5 µM), inactives show top-dose activity change, negative = inhibition, actives largely listed as inhibitors; 360,000 tested, 6.9% active;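 further: plate controls were vehicle for no effect and reference inhibitor for full effect; nearly all actives have a fitted effect of over 55% in size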
Target sequence (P08659 whole entry, looked up): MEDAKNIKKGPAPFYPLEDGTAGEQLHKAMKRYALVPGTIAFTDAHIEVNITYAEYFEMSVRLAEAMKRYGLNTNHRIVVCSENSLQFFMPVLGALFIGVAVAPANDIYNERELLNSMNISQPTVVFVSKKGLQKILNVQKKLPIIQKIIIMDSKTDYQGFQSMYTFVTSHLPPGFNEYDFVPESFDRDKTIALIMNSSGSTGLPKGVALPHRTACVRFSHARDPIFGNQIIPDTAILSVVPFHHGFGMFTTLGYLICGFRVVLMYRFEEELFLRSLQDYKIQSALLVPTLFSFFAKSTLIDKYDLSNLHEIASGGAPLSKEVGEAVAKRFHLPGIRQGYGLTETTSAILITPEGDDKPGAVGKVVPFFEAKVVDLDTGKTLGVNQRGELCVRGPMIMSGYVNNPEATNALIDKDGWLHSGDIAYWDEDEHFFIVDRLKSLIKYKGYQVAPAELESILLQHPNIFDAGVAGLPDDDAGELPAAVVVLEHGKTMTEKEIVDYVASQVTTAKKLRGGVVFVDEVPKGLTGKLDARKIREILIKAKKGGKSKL
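Biochemical qHTS of compounds, final roughly 60 µM downward over six points, against 10 nM purified firefly luciferase using Km concentrations of substrates (10 uM D-luciferin, 10 uM ATP) in Tris acetate pH 7.5 buffer; luminescence output.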
Rab9 prom act = qHTS Assay for Rab9 Promoter Activators; Huh7 Rab9 promoter-luciferase reporter, luminescence, 24 h; Potency, µM (titrated, usually from 9.22 µM), for the others: at the highest dose activation, negative = inhibition, actives largely listed as activators; 320,000 tested, 2.8% active; further: % of control where 0% means no effect; nearly all actives have a fitted effect of over 60% in size
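Stable Rab9-luc Huh7, 1500 cells/well, 2 h settle; cmpd in DMSO, 24 h, 37 °C/5% CO2; luciferase reagent 10 min RT; luminescence.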
ELG1 genotox = qHTS screen for small molecules that induce genotoxicity in human embryonic kidney (HEK293T) cells expressing luciferase-tagged ELG1; HEK293T ELG1-luciferase reporter, luminescence, 16 h; Potency, µM (titrated, usually from 46 µM), inactives show at the highest dose activity change, positive = activation, hits mostly activators; 330,000 tested, 1.3% active; further: % of control where 0% means no effect; nearly all actives have a fitted effect of over 60% in size
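Genotoxic stress is detected as increased luminescence from luciferase-tagged ELG1 in HEK293T cells, measured with ONE-Glo after a 16 hr treatment at 37 °C.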
NPC1 promoter act = qHTS Assay for NPC1 Promoter Activators. Huh7 NPC1 promoter luciferase reporter, 24 h. Potency, µM (titrated, usually from 9.22 µM), inactives show at the top dose activation, usual class: activators. 320,000 tested, 2.4% active; further: % of control where 0% means no effect; nearly all actives have a fitted effect of over 60% in size
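Luminescence read-out of NPC1 promoter-driven luciferase in stably transfected Huh7 cells; compounds delivered in DMSO and left 24 h at 37C, 5% CO2, qHTS titration format.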
SMN2 splice enh = qHTS Assay for Enhancers of SMN2 Splice Variant Expression | HEK293 SMN2-luciferase splicing reporter, luminescence, 30-36 h | 210,000 tested, 2.8% active | Potency, µM (titrated, usually from 46.1 µM), for inactives: at the highest dose activity change, positive = activation, most hits filed as activators | AID 1458, 2008; further: % of control where 0% means no effect; nearly all actives have a fitted effect of over 55% in size
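HEK293 cells carry an SMN2 […]–luciferase reporter in which exon 7 inclusion puts luciferase in frame. Cells were plated 10-12 h before compound addition, then incubated 30-36 h at 37C. ONE-Glo luminescence was read; sodium butyrate at 4.5 mM final served as control.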
* marks the source's active call; other numbers are inactive results; ? = inconclusive; / = no result given. The call rests on the fitted dose curve; in most records, active means well fitted curve in the direction sought with a large enough effect; inconclusive means small, poorly fitted or top-dose-only effect, or another doubt; inactive means no such curve, though single readings can be large; an effect the other way counts as inactive or inconclusive. Potency means the concentration at half of the fitted maximal effect.

SMILES | ELG1 repair inh | FLuc counter | Rab9 prom act | ELG1 genotox | NPC1 promoter act | SMN2 splice enh
COc1ccc(N=Cc2c(C)[nH][nH]c2=O)cc1 | ? | -9% | 8% | 0% | 4% | -8%
COC(=O)c1ccc(Cn2cnc3cnccc32)cc1 | -13% | -1% | 7% | -1% | 2% | /
Cc1cccc(N/N=C/c2ccc(C)s2)c1 | ? | 12µM* | ? | ? | ? | /
CCc1cc2c(=O)n(-c3ccc(Br)cc3)cnc2s1 | ? | ? | 2.5µM* | ? | 2.5µM* | 5µM*
O=C(Nc1ccccc1N1CCOCC1)c1cc(-c2ccco2)nc2ccccc12 | 5.2µM* | ? | 0% | -14% | -1% | 0%
Cc1cc(C(F)(F)F)n(-c2nc(C(=O)NNS(=O)(=O)c3ccccc3)cs2)n1 | 13% | 1% | -2% | 0% | -5% | -11%
CC(C)c1ccc(N2C(=O)CS(=O)(=O)C23C(=O)N(Cc2cccc(F)c2)c2ccccc23)cc1 (stereo unspecified) | / | 0% | / | / | / | /
CCN(CC)CCCNc1nc2ccccc2c2nc(-c3ccncc3)nn12 | 0% | 3% | -4% | 4% | -6% | /
Cc1cccc(NC(=O)CSc2nnc(CNC(=O)c3ccco3)o2)c1 | -3% | 0% | 0% | 4% | 5% | /
CCN1C(=O)/C(=C/C=C2\N(CC)c3cc(S(=O)(=O)N(C)C)ccc3N2c2ccccc2)SC1=S | ? | ? | -6% | 8% | -5% | /
CC(=O)N1CCN(c2ccc(NC(=O)c3ccco3)cc2)CC1 | ? | 17µM* | ? | ? | ? | /
COc1ccc(NC(=O)Nc2ccccc2OC)cc1 | ? | 8.5µM* | ? | 9.2µM* | ? | ?
CC1CC(C)CN(c2oc(-c3ccccc3F)nc2C#N)C1 (stereo unspecified) | ? | 0% | 0% | -2% | 0% | /
CC(=C/c1ccccc1)/C=N/NC(=O)c1cccs1 | ? | 0.95µM* | 1µM* | 1.8µM* | 1.4µM* | /
CCN(c1ccccc1)S(=O)(=O)c1nnc(NC(=O)C(C)(C)C)s1 | 7.3µM* | 2% | -4% | -1% | 1% | /
COc1cccc(C(=O)Oc2ccc(/C=N/Nc3ccc(C(=O)O)cc3)cc2OC)c1 | ? | 24µM* | ? | ? | 0.45µM* | /
Cc1ccsc1C(=O)N1CCCC(CCC(=O)NCc2ccc(F)c(F)c2)C1 (stereo unspecified) | ? | -3% | -12% | -6% | -1% | /
Cc1cc(NS(=O)(=O)c2ccc(NC(=S)NC(=O)/C=C/c3ccccc3)cc2)no1 | 3% | -20% | -4% | -10% | 1% | /
CCOc1ccc(N=Nc2c(=O)[nH]n3c(=O)cc(C)[nH]c23)cc1 | ? | 4.8µM* | 2.8µM* | ? | ? | ?
COc1ccc2c(Sc3ccccc3)c(C(=O)NCCN(C)C)[nH]c2c1 | / | 4.8µM* | / | / | / | /
Cc1c(Cl)ccc2sc(NC(=O)c3ccc(S(=O)(=O)N4CCCc5ccccc54)cc3)nc12 | / | -1% | / | / | / | /
CN(CC1CCCO1)S(=O)(=O)c1ccc(C(=O)N2CCN(c3ccccc3)CC2)cc1 (stereo unspecified) | 23µM* | 1% | -9% | -8% | -1% | -31%
O=C(NCc1ccc2c(c1)OCO2)C(=O)NCC(c1ccco1)N1CCN(c2ccccc2)CC1 (stereo unspecified) | ? | 3% | -5% | 2% | 0% | -57%
CSc1cccc(-n2nnc(-c3nsc(NC(=O)c4cccs4)n3)c2C)c1 | / | 2.7µM* | / | / | / | /
Cc1ccc(SCCC(=O)OCC(=O)NCC2CCCCC2)cc1 | -19% | ? | 1% | -1% | -6% | /
Cc1ccc2oc3c(c(=O)c2c1)C(c1ccc(F)cc1)N(c1nc(C)c(C)s1)C3=O (stereo unspecified) | / | -3% | / | / | / | 0%
COc1ccc(NC(=O)c2cccc(NC(=O)c3ccccc3)c2)c(OC)c1 | ? | 19µM* | 2% | -3% | -9% | /
